# According to PubChem BioAssay (NCATS):
# Results filed as inconclusive are left out. Unmarked numbers belong to inactive results. Calls of active or inactive are those of the source. Calls come from the whole dose curve; as a rule, active = well fitted curve in the direction sought with a large enough effect; inconclusive = small, poorly fitted or top-dose-only effect, or another doubt; inactive = no such curve, though single readings can be large; an effect the other way counts as inactive or inconclusive.
# Assay: qHTS of pediatric cancer cell lines to identify multiple opportunities for drug repurposing: Primary screen for Rh41 cells (AID 1347108); note: nearly all actives have a fitted effect of over 70% in size; note: potency is the fitted concentration of half-maximal effect;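 for activity change, negative = cytotoxic: luminescence drop marks cytotoxic hits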
# Settings: Rh41 rhabdomyosarcoma viability, CellTiter-Glo luminescence, 48 h; series mostly up to 46 µM; activity change, negative = cytotoxic: at the top concentration
# In short: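 Luminescence from CellTiter-Glo served as readout of metabolically active cells after 48 h compound exposure. Titrations: MIPE 11-point, from 0.78 nM; NPC 8-point, from 0.59 nM (final). Concentration-response curves came straight from the primary screen.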
SMILES,"activity change, negative = cytotoxic",Potency
C[C@H](N)C(=O)c1ccccc1,-5.44% [at 155 µM],
C[C@]12CC[C@H]3[C@@H](CC[C@@]45O[C@H]4C(O)=C(C#N)C[C@]35C)[C@H]1CC[C@H]2O,,20900 nM (active)
CC(Cc1ccccc1)N(C)Cc1ccco1 (centres undefined),20.9%,
Oc1ccc(Cl)cc1,19.8%,
CCOP(=S)(OCC)Oc1ccc2c(C)c(Cl)c(=O)oc2c1,26.8%,
C[N+]1(CCF)[C@@H]2CC[C@H]1CC(OC(=O)C(O)(c1ccccc1)c1ccccc1)C2 (some centres undefined),29.4%,
C[C@H]1[C@@H]2Cc3ccc(O)cc3[C@@]1(C)CCN2C,-4.39% [at 231 µM],
C[C@]12CC[C@@H]3c4ccc(OC(=O)N(CCCl)CCCl)cc4CC[C@H]3[C@@H]1CC[C@@H]2OP(=O)(O)O,28.6%,
CCOC(=O)CC(SP(=S)(OC)OC)C(=O)OCC (centres undefined),,inactive
C[C@]12CC[C@H]3[C@@H](CCC4=CC(=O)CC[C@@H]43)[C@@H]1CC[C@@H]2OC(=O)CCC1CCCCC1,25.7%,
CC(=O)NC1CCSC1=O (centres undefined),12%,
[N-]=[N+]=CC(=O)OC[C@H](N)C(=O)O,8.82%,
CN1CC[C@]23c4c5ccc(O)c4O[C@H]2[C@@H](O)CC[C@H]3[C@H]1C5,8.84% [at 92.7 µM],

# Assay: qHTS of pediatric cancer cell lines to identify multiple opportunities for drug repurposing: Confirmatory screen for NB1643 cells (AID 1347109); note: nearly all actives have a fitted effect of over 45% in size; note: potency is the fitted concentration of half-maximal effect;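 for activity change, negative = cytotoxic: plate controls were DMSO for no effect and bortezomib for full effect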
# Settings: NB1643 neuroblastoma cell viability; series mostly up to 45.9 µM; activity change, negative = cytotoxic: at the top concentration
# In short: (§1)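 Cells (500-1,000/well) rested 5 h, then received compounds for 48 h; metabolically active cells were measured by CellTiter-Glo luminescence. Final concentrations spanned up to 46 µM (MIPE, 11-point) or 0.59 nM-46 µM (NPC, 8-point) in primary screens, 11-point in follow-ups.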
SMILES,"activity change, negative = cytotoxic",Potency
C[C@](O)(CS(=O)(=O)c1ccc(F)cc1)C(=O)Nc1ccc(C#N)c(C(F)(F)F)c1,9.7%,
COc1cccc2c1C(=O)c1c(O)c3c(c(O)c1C2=O)C[C@@](O)(C(=O)CO)CC3OC1CC(N2CCOC(OC)C2)C(O)C(C)O1 (some centres undefined),,14.7 nM (active)
C[C@]12CCC(=O)C=C1CC[C@@H]1[C@@H]2CC[C@@]2(C)[C@H]1CC[C@]2(C)O,-9.13%,
CCCN(CCC)C(=O)Cc1c(-c2ccc(Cl)cc2)nc2ccc(Cl)cn12,-29%,
CCOP(=S)(OCC)Oc1ccc2c(C)c(Cl)c(=O)oc2c1,-57.1%,
O=C(N/N=C/c1ccc([N+](=O)[O-])o1)c1cc([N+](=O)[O-])cc([N+](=O)[O-])c1O,-1.59%,

# Assay: qHTS of pediatric cancer cell lines to identify multiple opportunities for drug repurposing: Confirmatory screen for A673 cells (AID 1347110);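 note: cells exposed to compound for 48 h before the viability read; nearly all actives have a fitted effect of over 65% in size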; note: potency is the fitted concentration of half-maximal effect;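 for activity change, negative = cytotoxicity: plate controls were DMSO neutral control for no effect and bortezomib positive control for full effect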
# Settings: A673 Ewing sarcoma cell viability; series mostly up to 45.9 µM; activity change, negative = cytotoxicity: at the top concentration
# Source text: (§2) Drug repurposing or repositioning has been offered as a strategy for drug development in oncology programs. This approach has special potential for childhood cancers and other rare or orphan diseases, where the expected return on new drug development has been a disincentive to pharmaceuticals.
# (§3) In this project we exploit the poly-pharmacology of drugs to discover new indications via phenotypic screening of a panel of 19 well-characterized cell lines derived from solid tumors seen in children and adolescents. The goal is to identify approved drugs with previously unrecognized anticancer properties that has the potential to reveal new mechanisms and biological processes involved in carcinogenesis or drug resistance. We employed a titration-based paradigm (quantitative high-throughput screening or qHTS), where all compounds were tested at multiple concentrations for their effect on cell viability. Concentration-response curves (CRCs) were derived directly from the primary screen, and both potency and efficacy values were used to identify compounds with robust bioactivity profiles. We screened the NIH Chemical Genomics Center (NCGC) Pharmaceutical Collection (NPC) and Mechanism Interrogation Plate (MIPE) small molecule collections of approved and investigational compounds against these cell lines; and measured metabolically active cells after 48 hours of compound treatment as a proxy for cell viability.
# Assay Submitter: Nathalia J. Martinez, National Center for Advancing Translational Sciences, National Institutes of Health, Rockville, MD, USA; email: natalia.martinez@nih.gov.
# (§4) [1] Shen, M et al. Quantitative high-throughput phenotypic screening of pediatric cancer cell lines identifies multiple opportunities for drug repurposing. Oncotarget 2017 Dec 19;9(4):4758-4772. PMID 29435139.
# (§5) The cells were obtained from University of North Carolina (UNC), Pediatric Preclinical Testing Program (PPT), and Coriell Institute (CI).
# (§6) qHTS cell viability assay:
# (§7) Cells were assayed in growth media at a density of 500-1,000 cells/well. Five microliters of cells were dispensed into 1,536-well, white, solid-bottom, TC-treated plates (Greiner Bio One) using a multidrop dispenser and incubated at 37 degrees C, 5% CO2, under a humidified atmosphere for 5 hours. Twenty-three nanoliters of compounds and controls (neutral control DMSO or positive control bortezomib at final concentration of 2.3 uM) were subsequently transferred by Kalypsys pintool. For primary screens, the MIPE collection was tested at 11-point dilutions (final concentrations range from 0.78 nM to 46 µM) and the NPC collection at 8-point dilutions (final concentrations range from 0.59 nM to 46 µM). Compounds tested in follow-up screens were assayed at 11-point dilutions. Cells were incubated for 48 hours, followed by addition of 3 uL of CellTiter-Glo (Promega). After a 15min incubation at room temperature, samples were analyzed for luminescence intensity using a ViewLux High-throughput CCD imager equipped with clear filters.
SMILES,"activity change, negative = cytotoxicity",Potency,outcome
O=P1(N(CCCl)CCCl)NCCCO1 (centres undefined),4.07%,,
COc1cccc2c1C(=O)c1c(O)c3c(c(O)c1C2=O)C[C@@](O)(C(=O)CO)CC3OC1CC(N2CCOC(OC)C2)C(O)C(C)O1 (some centres undefined),,23.3 nM (active),
C[C@]12CCC(=O)C=C1CC[C@@H]1[C@@H]2CC[C@@]2(C)[C@H]1CC[C@]2(C)O,-5.83%,,
CCCN(CCC)C(=O)Cc1c(-c2ccc(Cl)cc2)nc2ccc(Cl)cn12,,10400 nM (active),
CCOP(=S)(OCC)Oc1ccc2c(C)c(Cl)c(=O)oc2c1,-0.164%,,
O=C(N/N=C/c1ccc([N+](=O)[O-])o1)c1cc([N+](=O)[O-])cc([N+](=O)[O-])c1O,,,inactive

# Assay: qHTS of pediatric cancer cell lines to identify multiple opportunities for drug repurposing: Confirmatory screen for SK-N-MC cells (AID 1347111);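 note: cells exposed to compound for 48 h before the readout; nearly all actives have a fitted effect of over 70% in size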; note: potency is the fitted concentration of half-maximal effect;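 for activity change, negative = cytotoxic: plate controls were DMSO for no effect and bortezomib for full effect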
# Settings: SK-N-MC cell viability; series mostly up to 45.9 µM; activity change, negative = cytotoxic: at the top concentration
# Source text: as §2, §3
# Assay Submitter: Nathalia J. Martinez, National Center for Advancing Translational Sciences, National Institutes of Health, Rockville, MD, USA; email: natalia.martinez@nih.gov
# as §4, §5, §6
# as §7, with “µM)” for “uM)”, “0.59nM” for “0.59 nM”, “15 min” for “15min”
SMILES,"activity change, negative = cytotoxic",Potency
O=P1(N(CCCl)CCCl)NCCCO1 (centres undefined),-2.53%,
O=C(O)CCCc1ccc(N(CCCl)CCCl)cc1,,23300 nM (active)
CC(NC(C)(C)C)C(=O)c1cccc(Cl)c1 (centres undefined),,3290 nM (active)
C[C@](O)(CS(=O)(=O)c1ccc(F)cc1)C(=O)Nc1ccc(C#N)c(C(F)(F)F)c1,-86.8%,
COc1cccc2c1C(=O)c1c(O)c3c(c(O)c1C2=O)C[C@@](O)(C(=O)CO)CC3OC1CC(N2CCOC(OC)C2)C(O)C(C)O1 (some centres undefined),,3.7 nM (active)
O=C(N/N=C/c1ccc([N+](=O)[O-])o1)c1cc([N+](=O)[O-])cc([N+](=O)[O-])c1O,,10400 nM (active)

# Assay: qHTS of pediatric cancer cell lines to identify multiple opportunities for drug repurposing: Confirmatory screen for BT-12 cells (AID 1347112); note: potency is the fitted concentration of half-maximal effect;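 note: viability read after 48 h of compound exposure; nearly all actives have a fitted effect of over 55% in size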; for activity change, negative = cytotoxic: % is set by controls: 0 for no effect and ±100 for the full control effect
# Settings: BT-12 rhabdoid tumor cells, viability; series mostly up to 45.9 µM; activity change, negative = cytotoxic: at the top concentration
# In short: as §1
SMILES,"activity change, negative = cytotoxic",Potency
O=P1(N(CCCl)CCCl)NCCCO1 (centres undefined),-7.99%,
O=C(O)CCCc1ccc(N(CCCl)CCCl)cc1,-4.63%,
CC(NC(C)(C)C)C(=O)c1cccc(Cl)c1 (centres undefined),-11.1%,
C[C@](O)(CS(=O)(=O)c1ccc(F)cc1)C(=O)Nc1ccc(C#N)c(C(F)(F)F)c1,-7.28%,
COc1cccc2c1C(=O)c1c(O)c3c(c(O)c1C2=O)C[C@@](O)(C(=O)CO)CC3OC1CC(N2CCOC(OC)C2)C(O)C(C)O1 (some centres undefined),,46.5 nM (active)
C[C@]12CCC(=O)C=C1CC[C@@H]1[C@@H]2CC[C@@]2(C)[C@H]1CC[C@]2(C)O,-9.02%,
CCCN(CCC)C(=O)Cc1c(-c2ccc(Cl)cc2)nc2ccc(Cl)cn12,-11.9%,
CCOP(=S)(OCC)Oc1ccc2c(C)c(Cl)c(=O)oc2c1,-14.8%,
O=C(N/N=C/c1ccc([N+](=O)[O-])o1)c1cc([N+](=O)[O-])cc([N+](=O)[O-])c1O,-6.67%,

# Assay: qHTS of pediatric cancer cell lines to identify multiple opportunities for drug repurposing: Confirmatory screen for LAN-5 cells (AID 1347113); note: nearly all actives have a fitted effect of over 65% in size; for activity change, negative = cytotoxicity: % is set by controls: 0 for no effect and ±100 for the full control effect
# Settings: LAN-5 neuroblastoma cell viability; series mostly up to 45.9 µM; activity change, negative = cytotoxicity: at the top concentration
# In short: as §1
SMILES,outcome,"activity change, negative = cytotoxicity"
O=P1(N(CCCl)CCCl)NCCCO1 (centres undefined),inactive,
C[C@](O)(CS(=O)(=O)c1ccc(F)cc1)C(=O)Nc1ccc(C#N)c(C(F)(F)F)c1,,18.6%
C[C@]12CCC(=O)C=C1CC[C@@H]1[C@@H]2CC[C@@]2(C)[C@H]1CC[C@]2(C)O,,4.63%
CCCN(CCC)C(=O)Cc1c(-c2ccc(Cl)cc2)nc2ccc(Cl)cn12,,-9.64%
O=C(N/N=C/c1ccc([N+](=O)[O-])o1)c1cc([N+](=O)[O-])cc([N+](=O)[O-])c1O,,5.48%

# Assay: qHTS of pediatric cancer cell lines to identify multiple opportunities for drug repurposing: Confirmatory screen for DAOY cells (AID 1347114); note: nearly all actives have a fitted effect of over 65% in size; note: potency is the fitted concentration of half-maximal effect; for activity change, negative = cytotoxic: % is set by controls: 0 for no effect and ±100 for the full control effect
# Settings: DAOY medulloblastoma cells viability, cytotoxicity qHTS; series mostly up to 45.9 µM; activity change, negative = cytotoxic: at the top concentration
# In short: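 Viability measured as metabolically active cells via CellTiter-Glo luminescence following 48 hours of compound exposure, 11-point dilutions in confirmatory testing. 500-1,000 cells/well plated 5 hours before dosing; controls were DMSO and 2.3 µM bortezomib.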
SMILES,"activity change, negative = cytotoxic",Potency
O=C(O)CCCc1ccc(N(CCCl)CCCl)cc1,4.67%,
COc1cccc2c1C(=O)c1c(O)c3c(c(O)c1C2=O)C[C@@](O)(C(=O)CO)CC3OC1CC(N2CCOC(OC)C2)C(O)C(C)O1 (some centres undefined),,32.9 nM (active)
CCOP(=S)(OCC)Oc1ccc2c(C)c(Cl)c(=O)oc2c1,9.56%,
O=C(N/N=C/c1ccc([N+](=O)[O-])o1)c1cc([N+](=O)[O-])cc([N+](=O)[O-])c1O,-6.77%,
